Source: PubChem (National Center for Advancing Translational Sciences (NCATS))
DT40 TDP1 no CPT = qHTS for Inhibitors of human tyrosyl-DNA phosphodiesterase 1 (TDP1): qHTS in cells in absence of CPT. DT40 Tdp1-/- hTDP1 cells, no CPT, ATP luminescence, 48 h. Potency, µM (titrated, usually from 46.2 µM), without a hit: at the top dose activity change, negative = growth inhibition, most hits filed as inhibitors. hit rate 15% among 420,000. AID 686978, 2013; further: potency means the concentration at half of the fitted maximal effect; on the % scale 0 is the no-effect control and ±100 the full control effect; nearly all actives have a fitted effect of over 55% in size
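Camptothecin absent (DMSO only). Human TDP1-complemented DT40 knockout cells, 400 cells/well, 37 °C for minimum 48 hr; ATP measured via CellTiter-Glo, 30 min dark incubation, luminescence.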
IL1B secr inh = qHTS for Inhibitors of Inflammasome Signaling: IL-1-beta AlphaLISA Primary Screen. THP-1 LPS/ATP IL-1B secretion, AlphaLISA, 16 h; stronger effect = lower value. activity change, % at 57.5 µM. hit rate 4.7% among 360,000. AID 743279, 2014; in the data active means activity change below about -50%; inconclusive means mostly about -30% to -49%; further: on the % scale 0 is the no-effect control and ±100 the full control effect
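Secreted IL-1B measured by AlphaLISA bead assay after 16 h compound exposure of THP-1 cells; compounds (final up to 57.5 uM) added 1 h before LPS (250 ng/mL) and ATP (1.25 mM) stimulation; lower signal means less secretion.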
DRD3 antagonist = qHTS of D3 Dopamine Receptor Antagonist: qHTS. D3R cells, DiscoveRx beta-arrestin luminescence, antagonist mode; stronger effect = lower value. AID 652054, 2013. max response, negative = inhibition, %. hit rate 2.5% among 360,000. D(3) dopamine receptor (Homo sapiens), P35462; in the data active means max response below about -50%; inconclusive means no clear call, values can overlap the other calls; further: on the % scale 0 is the no-effect control and ±100 the full control effect
Target sequence (P35462 whole entry, looked up): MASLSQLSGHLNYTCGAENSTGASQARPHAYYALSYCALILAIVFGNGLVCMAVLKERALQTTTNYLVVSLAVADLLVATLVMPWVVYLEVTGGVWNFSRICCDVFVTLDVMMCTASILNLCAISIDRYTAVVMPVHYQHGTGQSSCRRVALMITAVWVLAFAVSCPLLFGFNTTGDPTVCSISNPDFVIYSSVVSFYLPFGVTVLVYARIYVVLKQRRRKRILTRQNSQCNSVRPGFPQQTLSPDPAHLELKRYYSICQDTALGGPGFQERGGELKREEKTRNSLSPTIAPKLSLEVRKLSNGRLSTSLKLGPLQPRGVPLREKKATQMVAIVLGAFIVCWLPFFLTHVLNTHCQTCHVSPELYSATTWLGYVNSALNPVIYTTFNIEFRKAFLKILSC
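Cells expressing the human receptor were seeded at 1500 cells/well, incubated overnight at 37 degrees C in 5% CO2, then exposed to library compounds with dopamine controls for 90 minutes at 37 degrees C before luminescent detection.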
ClpP mod = qHTS Assay for Activators of ClpP. Potency, µM (doses to about 57.5 µM), for the others: top-dose activity change, negative = active. ATP-dependent Clp protease proteolytic subunit (Bacillus subtilis (strain 168)), P80244. purified B. subtilis ClpP, FRET peptide cleavage, 20 min. AID 651965, 2013. hit rate 1.9% among 340,000; active means well fitted falling curve with a large enough effect; inconclusive means small, poorly fitted or top-dose-only effect; inactive means no such curve, though single readings can be large or run the other way; further: potency means the concentration at half of the fitted maximal effect; the source files actives as falling curves though it sought activators and does not explain the sign; nearly all actives have a fitted effect of over 65% in size
Target sequence (P80244 whole entry, looked up): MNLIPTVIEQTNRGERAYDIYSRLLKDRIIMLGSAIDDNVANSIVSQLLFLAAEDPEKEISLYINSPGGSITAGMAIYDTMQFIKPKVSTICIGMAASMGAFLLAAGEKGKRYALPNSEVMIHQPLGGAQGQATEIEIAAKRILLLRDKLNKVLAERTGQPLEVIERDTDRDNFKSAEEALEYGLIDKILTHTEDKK
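Purified B. subtilis ClpP, 10 microg/mL final in Tris/HCl pH8 with KCl, BSA, glycerol and Tween-20, cleaved an Abz/nitrotyrosine-quenched decapeptide. Fluorescence (ex 320, em 430) was read at 0 and 20 min at room temperature. Delta was normalized to 5.8 microM ADEP and DMSO/no-enzyme controls.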
TDP1 cell CPT = qHTS for Inhibitors of human tyrosyl-DNA phosphodiesterase 1 (TDP1): qHTS in cells in presence of CPT. chicken DT40 Tdp1-/-;hTDP1 cells + 20 nM CPT, ATP luminescence, 48 h. Potency, µM (highest dose often 46.2 µM), for the others: at the top dose activity change, negative = growth inhibition, actives largely listed as inhibitors. hit rate 12% among 420,000. AID 686979, 2013; further: potency means the concentration at half of the fitted maximal effect; on the % scale 0 is the no-effect control and ±100 the full control effect; nearly all actives have a fitted effect of over 55% in size
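Chicken DT40 Tdp1-/- cells complemented with human TDP1, 400 cells/well, exposed to compounds plus 20 nM camptothecin for at least 48 h at 37 C; viability read as ATP content by CellTiter-Glo luminescence.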
D3 ag = qHTS of D3 Dopamine Receptor Agonist: qHTS | D(3) dopamine receptor (Homo sapiens), P35462 | hit rate 0.58% among 410,000 | D3R DiscoveRx beta-arrestin cells, luminescence, 90 min | max activation, % | AID 652048, 2013; in the data active means max activation above about 30%; further: 0% is about no effect
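Agonist-mode cell screen: cells plated at 1500/well and incubated overnight at 37 °C, then exposed to library compounds for 90 min at 37 °C. Detection reagent was added for 30–60 min at room temperature, and luminescence was read.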
Starred values were filed as active, the others as inactive; i = inactive; ? = inconclusive; nt = no result given. This is a sample that favours compounds with a hit; in the whole collection about 21% have one here. Unless noted, the call rests on the fitted dose curve; in most records, active means well fitted inhibition curve with a large enough effect; inconclusive means small, poorly fitted or top-dose-only effect; inactive means flat fitted curve, though single readings scatter.

SMILES	DT40 TDP1 no CPT	IL1B secr inh	DRD3 antagonist	ClpP mod	TDP1 cell CPT	D3 ag
CCOc1ccc(-n2c(SCC(=O)N3CCc4ccccc43)nc3c([nH]c4ccccc43)c2=O)cc1	-10%	nt	nt	-2%	-25%	-5
CC(C)OCCCn1c(=O)c2ccccc2n2c(-c3ccccc3)nnc12	?	nt	nt	-8%	?	-5
COc1ccc(N2CCN(Cc3cc4c(cc3Br)OCCO4)CC2)cc1	?	-68*	-13	-1%	?	-23
COc1cc(=O)[nH]c(SCC(=O)Nc2nc3c(s2)CCCC3)n1	?	44	-22	1%	23µM*	3
COC(=O)c1ccc(COC(=O)CNC(=O)CNC(=O)c2ccc(C)cc2)cc1	16%	-13	4	2%	-16%	11
O=c1oc2cc(OCc3c(F)c(F)c(F)c(F)c3F)ccc2cc1-c1ccccn1	-24%	1	18	16µM*	-17%	1
Cc1ccccc1OCc1nnc(SCCN2CCCC2)n1-c1ccccc1	21µM*	-7	?	nt	23µM*	-14
C[C@H](CO)N1C[C@H](C)[C@H](CN(C)C(=O)Nc2ccc3c(c2)OCCO3)OCc2cnnn2CCCC1=O	-6%	-3	5	-2%	10%	-5
CC1CN(C(=O)/C=C/c2ccc(SC(F)F)cc2)CC(C)O1 (configuration not stated)	13µM*	-5	-12	nt	?	7
Cc1ccc(NC(=O)COC(=O)c2cccc(S(=O)(=O)N3CCCCCC3)c2)cc1	-7%	17	-17	0%	-14%	-4
Cc1ccccc1S(=O)(=O)c1cc2ccccc2nc1N	?	24	17	nt	-11%	2
O=C(OCc1cn([C@H]2CN(Cc3cccs3)[C@@H](c3ccccc3)C[C@@H]2O)nn1)c1ccccc1	21µM*	21	-26	-2%	18µM*	-1
COC(=O)COc1cccc(NS(=O)(=O)c2ccc(NC(C)=O)cc2)c1	-12%	-14	-64*	-3%	-29%	-6
N#Cc1cc(C#N)c(SCC(=O)N2CC(=O)Nc3ccccc32)nc1N	21µM*	-18	2	-9%	21µM*	0
CCOC(=O)c1c(NC(=O)CSC2=NN3CCCC(=O)N=C3S2)sc2c1CCCCC2	?	0	-17	-5%	21µM*	-6
CC(=O)Nc1cc(-c2ccccc2N(C)C)cn2c(-c3ccc(S(C)(=O)=O)cc3)cnc12	18µM*	-12	7	4%	?	2
C/C(=C\C(=O)c1ccc(C)o1)Nc1ccc2c(c1)OCO2	-18%	41	5	-3%	-7%	18
CCOC(=O)COc1ccccc1/C=N\NC(=O)c1cc2c(ccc3ccccc32)o1	?	i	30	28µM*	-20%	1
CC(Oc1ccc(Cl)cc1)C(=O)Nc1ccc(S(=O)(=O)N2CCOCC2)cc1 (configuration not stated)	?	38	3	nt	?	14
O=C(CCCn1c(=O)c2cccn2c2ccccc21)NCCc1ccc(Cl)cc1	?	nt	nt	-3%	?	10
COc1cc(C=C2CCC/C(=C\c3ccc(O)c(OC)c3)C2=O)ccc1O	7.5µM*	nt	nt	nt	3.3µM*	5
COc1cc2c(cc1OC)CN(C(=O)c1ccc(-c3ccccc3)cc1)CC2	?	61	13	-1%	?	4
NC(=O)C1CCN(C(=O)c2ccc(NS(=O)(=O)c3ccc(F)c(F)c3)cc2)CC1	8%	6	1	-1%	-3%	3
CC(C)(C)C(=O)Nc1ccc(C(=O)N/N=C/c2ccccc2OC(=O)c2ccccc2)cc1	7.3µM*	96	-8	-2%	6.5µM*	3
COc1ccc(CN2CCN(CC3CC3)CC2CCO)c(C)c1C (configuration not stated)	-12%	-3	?	-1%	?	-28
SMILES	DT40 TDP1 no CPT	IL1B secr inh	DRD3 antagonist	ClpP mod	TDP1 cell CPT	D3 ag
COc1ccc2oc(=O)cc(CN(C)Cc3ccccc3)c2c1	?	-10	3	nt	?	1
O=C(NCc1ccc(F)cc1)c1cc(C2CCCCN2C(=O)c2ccc(Cl)cc2)on1 (configuration not stated)	15µM*	0	10	-3%	?	1
Cc1cc(C)c(NC(=O)CN2c3ccccc3S(=O)(=O)c3ccccc32)c(C)c1	-8%	nt	nt	4%	-10%	-2
COc1ccc([C@H]2C[C@H](n3cc(COC(=O)c4ccccc4)nn3)[C@@H](O)CN2Cc2cccs2)cc1	18µM*	-1	?	0%	?	-1
CCN(CC(=O)Nc1c(F)cccc1F)C(=O)CCN1C(=O)C2CCCCC2C1=O (configuration not stated)	-13%	9	-3	nt	2%	11
COc1ccc(S(=O)(=O)CC(=O)c2cc3cc(Br)ccc3oc2=O)cc1	12µM*	3	7	0%	?	-1
CC1CCCCN1S(=O)(=O)c1ccc(C(=O)N(CCCN(C)C)c2nc3ccc(Br)cc3s2)cc1 (configuration not stated)	?	-105*	-15	-1%	21µM*	-12
O=C(O)C1=C[C@H](c2cccs2)C[C@H](OCc2ccc(CO)cc2)O1	7%	21	26	-6%	2%	-5
Cc1cccc(C(=O)OC2CCOC2=O)c1O (configuration not stated)	1%	-9	-18	nt	-6%	-14
CCCc1n(CC(O)COC2CCCCC2)c2ccccc2[n+]1C (configuration not stated)	3.7µM*	-10	-5	-1%	7.3µM*	5
C=C(C)C(=O)Nc1ccc2nn(-c3ccccc3O)nc2c1	?	-9	-25	1%	-13%	-6
COc1ccccc1-c1cc(Nc2ccc(F)cc2)ncn1	23µM*	nt	nt	nt	?	nt
Cc1cc(C)n(CCc2nc(-c3cc4ccccc4o3)cs2)n1	18µM*	-10	46	0%	18µM*	10
CSc1ccccc1NC(=O)c1csc(C)c1	-1%	0	2	-1%	10%	8
O=C(O)c1cc2cc(Cl)ccc2oc1=O	-17%	-12	-28	-21%	-22%	34*
O=C1CCCC2=C1C(c1ccc(Cl)cc1)N1C(=O)CCSC1=N2 (configuration not stated)	?	-5	-8	-1%	-17%	-4
Cc1ccc(NC(=O)CCc2nnc3n(C)c(=O)c4sccc4n23)cc1C	-3%	nt	nt	-1%	-12%	-11
O=c1cc(CSc2nnc(-c3cccs3)n2Cc2ccccc2)nc2sc3ccccc3n12	3.7µM*	-51*	-21	-2%	5.8µM*	2
N#Cc1ccc(CN2CCCC3(CCN(C(=O)c4csnn4)CC3)C2)cc1	?	nt	nt	nt	0%	nt
CCn1cnc2c1c(=O)n(CC(=O)NCC(C)C)c(=O)n2Cc1ccccc1	18%	16	20	-1%	8%	1
